From PubChem BioAssay (NCATS)
Inconclusive results are not listed. A number with no mark means an inactive call. The call rests on the fitted dose curve.

Target: Atrial natriuretic peptide receptor 2 (Homo sapiens) (UniProt P20594)
Assay: Natriuretic polypeptide receptor (hNpr2) antagonism - Pilot subtype selectivity assay (AID 1347050)
Details: NPR2-expressing cells, cGMP antagonist-mode read-out; series mostly up to 38.3 µM; activity change, negative = inhibition: at the top concentration
Experimental: F. Fan, B. F. Binkowski, B. L. Butler, P. F. Stecha, M. K. Lewis, K. V. Wood, Novel genetically encoded biosensors using firefly luciferase. ACS Chem Biol 3, 346-351 (2008).
PROTOCOL TABLE (as described by Inglese J, Shamu CE and Guy RK. 2007)
SEQUENCE No. (e.g., 1, 2, 3, etc.); […] (e.g., Cells, Incubation, Reagent, etc.); VALUE and DESCRIPTION.
1. Cells. Seed 1500 HEK293 cGMP-sensor cells expressing hNpr2 per well in 4uL into Greiner 1536-well white/solid bottom high base, TC plates.
2. Incubation. Incubate plated cells at 37C in 5% CO2, 95% RH overnight.
3. Reagent. Add 1uL per well GloSensor reagent from Promega (2% final concentration) or CO2 independent media vehicle control to respective columns of Greiner 1536-well plates.
4. Incubation. Incubate plated cells at ambient temperature for 2 h., protect from light.
5. Compounds. Library compounds and DMSO vehicle control added at 23nL per well, transferred by Pin Tool.
6. Incubation. Incubate plated cells for 30 min. at ambient temperature, protect from light.
7. Detector. GloSensor baseline pre-read luminescence measured using CCD-based camera (Viewlux).
8. Compound. Add 1uL of hNppC peptide to 1 nM final concentration to stimulate hNpr2 or CO2 independent media as vehicle control.
9. Incubation. Incubate treated cells at ambient temperature for 20 min., protect from light.
10. Detector. GloSensor post-hNppC luminescence measured using CCD-based camera (Viewlux).
NOTES (numbers refer to Sequence numbers above)
1. HEK293 cells expressing hNpr2 and GIP/pGS-40F were grown to 85-95% confluence (48-72 h) in T175 culture flasks (CO2 independent media supplemented with 10% FBS, 1% Pen/Strep antibiotics, and 1 ug/mL puromycin). Trypsinize and harvest cells from T175 culture flasks and filter through 40 um cell strainer. Cells counted with Invitrogen Countess (30,000,000 - 50,000,000 cells/flask). Cells diluted to a final concentration of 375 cells/uL in CO2 independent media and a Millipore multidrop used to dispense 1500 cells per well (4uL/well) into 9 x1536-well Greiner White/Solid bottom, high base tissue-culture treated (TC) plates and one Aurora 1536-well Black/Clear bottom, low base, TC plate (for visual inspection of cell health throughout the duration of the assay).
2. Cells incubated for 24 h. at 37C in 95% RH incubator with metal lid having gas-exchange holes.
3. Prepare GloSensor Reagent (Promega): Reconstitute GloSensor luciferase substrate by adding 8.2mL Hepes buffer to 250mg substrate, mix well, protect from light and stored at -80C. Prepare a fresh 12% GloSensor solution in CO2 independent supplemented plating media (see above). Mix well and store at ambient temperature, protected from light. 1uL 12% GloSensor Luciferase Reagent added (2% final concentration) to respective columns of 9 x 1536-well Greiner plate with BioRaptr, 1uL CO2 independent plating media added to respective columns as vehicle control with BioRaptr.
4. Cells incubated for 2 h. at ambient temperature, protected from light with metal lid having gas-exchange holes.
5. 23nL of LOPAC1280 library compounds (7 plates) or DMSO vehicle control transferred to 9 Greiner white/solid bottom high base, TC plates in 7 interplate 1:5 titrations (see Yasgar, A. et al. 2008) with Pintool. Two of the 9 plates are DMSO-only in compound field at beginning and end of compound library-treated plates.
6. Cells incubated for 30-50 min. at ambient temperature protected from light with metal lid having gas-exchange holes.
7. Read cellular baseline GloSensor luminescence in presence of test library compounds on the ViewLux [Exposure = 10 s.; Gain = High; Speed = Slow; and Binning = 2X.]
8. hNppC peptide agonist solution prepared at 1 mM (in H2O) stock concentration. From this a working dilution was prepared at 6 nM in CO2 Independent media. […]
On the % scale 0 is the no-effect control and ±100 the full control effect.

Atrial natriuretic peptide receptor 2 (Homo sapiens), sequence (P20594 whole entry, looked up): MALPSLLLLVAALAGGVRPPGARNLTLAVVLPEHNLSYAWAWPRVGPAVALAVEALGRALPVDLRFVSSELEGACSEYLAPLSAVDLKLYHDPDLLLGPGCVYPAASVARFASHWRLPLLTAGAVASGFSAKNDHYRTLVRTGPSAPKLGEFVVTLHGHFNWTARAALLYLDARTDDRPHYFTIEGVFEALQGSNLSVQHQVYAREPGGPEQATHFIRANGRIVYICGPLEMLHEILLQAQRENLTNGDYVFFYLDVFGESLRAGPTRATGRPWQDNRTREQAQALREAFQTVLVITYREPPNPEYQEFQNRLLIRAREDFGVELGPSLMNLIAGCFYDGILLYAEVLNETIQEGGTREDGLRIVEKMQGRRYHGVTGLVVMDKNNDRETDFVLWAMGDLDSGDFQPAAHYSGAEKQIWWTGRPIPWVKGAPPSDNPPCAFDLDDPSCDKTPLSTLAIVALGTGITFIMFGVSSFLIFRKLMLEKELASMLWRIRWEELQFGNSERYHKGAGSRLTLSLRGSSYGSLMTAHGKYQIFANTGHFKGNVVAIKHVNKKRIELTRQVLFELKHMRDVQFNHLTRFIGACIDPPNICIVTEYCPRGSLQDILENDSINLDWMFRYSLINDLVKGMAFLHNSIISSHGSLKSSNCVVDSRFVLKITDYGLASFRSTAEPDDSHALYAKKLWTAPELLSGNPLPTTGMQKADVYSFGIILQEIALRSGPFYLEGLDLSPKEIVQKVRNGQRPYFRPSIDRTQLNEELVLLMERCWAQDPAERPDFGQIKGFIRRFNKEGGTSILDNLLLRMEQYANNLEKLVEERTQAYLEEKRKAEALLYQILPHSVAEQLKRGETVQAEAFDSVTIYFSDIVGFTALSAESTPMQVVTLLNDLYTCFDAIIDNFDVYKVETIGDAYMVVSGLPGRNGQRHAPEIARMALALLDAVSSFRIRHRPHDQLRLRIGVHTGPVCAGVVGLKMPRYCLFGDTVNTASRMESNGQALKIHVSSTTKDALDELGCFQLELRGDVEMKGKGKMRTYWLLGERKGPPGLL

Compound | activity change, negative = inhibition [%]
CC(C)Cn1c(=O)n(C)c(=O)c2[nH]cnc21 | -1.78
CN1CCc2cc(Cl)c(O)cc2[C@@H](c2ccccc2)C1 | 4.76
O=c1cc(O)cc(/C=C/c2ccc(O)c(O)c2)o1 | 10.4
O=C(O)/C(=C/c1c(C(=O)O)[nH]c2cc(Cl)cc(Cl)c12)c1ccccc1 | -1.9
O=C1OC(=O)C2C3CCC(O3)C12 (stereo not given) | -7.82
COc1ccc(CCn2nnnc2C2(c3ccc(C)cc3)CC2)cc1 | -0.198
Cn1cc(C(F)(F)F)nc1-c1ccc(OCC(O)CNCCOc2ccc(O)c(C(N)=O)c2)cc1 (stereo not given) | -2.68
OC[C@H]1NC[C@@H](O)[C@@H]1O | 3.3
CC(C)NC[C@H](O)COc1ccc(CC(N)=O)cc1 | 4.55
CCc1ccc2c(-c3cccc(Cl)c3)nc(=O)n(CC)c2n1 | 17.2
O=c1[nH]c2cc(Cl)ccc2c(O)c1-c1ccc(Oc2ccccc2)cc1 | -1.82
NC1(C(=O)O)CCc2cc(C(=O)O)ccc21 (stereo not given) | -0.946
CC1CCN(CC[C@H]2CCCN2S(=O)(=O)c2cccc(O)c2)CC1 | -0.642
N[C@@H](Cc1ccc(O)c(I)c1)C(=O)O | 8.23
C#CCn1c(=O)c2c(ncn2C)n(C)c1=O | 0.771
NC1(C(=O)O)CC1 | -4.09
Oc1ccc(Cn2cc[nH]c2=S)cc1 | -1.69
CCCc1c(OCCCOc2ccc(OCC(=O)O)cc2)ccc(C(C)=O)c1O | 1.54
CCN(c1nc(N)c(C(=O)N=C(N)N)nc1Cl)C(C)C | -21.4
CC(O)C(O)[C@H]1CNc2nc(N)[nH]c(=O)c2N1 (stereo not given in full) | 0.179

Compound | activity change, negative = inhibition [%]
Nc1ncnc2c1ncn2C1CCCO1 (stereo not given) | -0.75
C[C@H](NC(=O)/C(C#N)=C/c1ccc(O)c(O)c1)c1ccccc1 | -3.25
N[C@@H](CS(=O)O)C(=O)O | -11.2
COc1ccc2c(c1)c(CC(=O)O)c(C)n2C(=O)c1ccccc1 | -0.856
NC1CONC1=O (stereo not given) | 7.59
CC(C)NCC(O)COc1ccc(CC(N)=O)cc1 (stereo not given) | -25.3
NC(N)=[N+]1CCc2ccccc2C1 | -1.29
Oc1cc2c(cc1O)C(c1ccccc1)CNCC2 (stereo not given) | 0.722
O=C(O)CCC/C=C\C[C@@H]1[C@@H](/C=C/[C@H](O)C2Cc3ccccc3C2)[C@@H](F)C[C@@H]1O | -0.344
O=C(O)[C@H]1NCCC[C@H]1C(=O)O | 12.3
CC[C@@H]1Cc2cc(O)ccc2C2=C1c1ccc(O)cc1C[C@H]2CC | -29.9
COc1cc(C(O)CO)ccc1O (stereo not given) | 5.65
COc1ccc(C(=O)NCc2cccnc2)cc1C(=O)NCc1cccnc1 | 9.93
CN[C@H](CC(=O)O)C(=O)O | 2.32
N[C@@H](Cc1c[nH]c2ccccc12)C(=O)O | 3.07
N=S(=O)(O)Cc1noc2ccccc12 | 3.2
N#Cc1cc2nc(O)c(O)nc2cc1[N+](=O)[O-] | 4.1
Cc1cccc(C2CN(C)CCc3c2cc(O)c(O)c3Cl)c1 (stereo not given) | 4.89
CCN1C(=O)C=CC1=O | 5.79
N[C@@H](Cc1ccc(F)cc1)C(=O)O | -2.87
